# Assay results reported in PubChem BioAssay (NCATS).
# Inconclusive results are not listed. The source made the active and inactive calls. Calls follow the shape of the dose curve; as a rule, active = well fitted inhibition curve with a large enough effect; inconclusive = small, poorly fitted or top-dose-only effect, or effect the other way; inactive = flat fitted curve, though single readings scatter.
# Target: ATP-dependent 6-phosphofructokinase (Trypanosoma brucei brucei) (UniProt O15648)
# Assay: qHTS Assay to Find Inhibitors of T. brucei phosphofructokinase: hit validation (AID 492961);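 also: luminescence reports ADP formed as PFK phosphorylates fructose-6-phosphate with ATP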
# Settings: T. brucei PFK, ADP-Glo luminescence; series mostly up to 51.4 µM
# Description: NIH Molecular Libraries Probe Production Network [MLPCN] NIH Chemical Genomics Center [NCGC] Grant: 1 R03 MH092153-01 PI Name: Malcolm Walkinshaw, University of Edinburgh NCGC Assay Overview: Various species of the protozoan family Trypanosomatidae are responsible for a range of serious human diseases in tropical and subtropical areas of the world. […] Many of the disorders caused by trypanosomatids are fatal if left untreated, but most currently used drugs are inefficient and toxic. […] Oxidative metabolism involving the mitochondrial tricarboxylic acid cycle and oxidative phosphorylation are repressed in these parasites, and recent RNA interference (RNAi) experiments have shown that even partial depletion of certain individual glycolytic enzymes can lead to the death of cultured parasites. One such glycolytic enzyme, phosphofructokinase (PFK), catalyzes the formation of fructose-1,6-bisphosphate (F1,6BP) and ADP from fructose-6-phosphate (F6P) and ATP, and in many metabolic circumstances makes an important contribution to the control of flux through the glycolytic pathway. As a specific glycolytic target, PFK is particularly attractive as it catalyzes the first irreversible step in glycolysis, and structural and kinetic studies have shown very substantial and essential differences from corresponding host enzymes, allowing for the discovery of parasite-selective inhibitors. The goal of this screen is to find small-molecule inhibitors of T. brucei PFK using a biochemical assay that measures PFK activity as a function of ADP production. A luminescence-based assay for T. brucei PFK activity has been developed which uses luciferase to detect production of ADP. Traditional luciferase-based nucleotide detection reagents rely on ATP production as a direct substrate for the luciferase reaction; however, PFK catalyzes the transfer of a phosphate from ATP to F6P, resulting in the net depletion of ATP. To directly measure the ADP product of the PFK reaction, we used the ADP-Glo detection kit (Promega), which utilizes two separate reactions to 1) deplete all remaining uncatalyzed ATP and 2) convert all remaining ADP to ATP, which is then detected through a traditional luciferase-coupled reaction. Compounds were screened as a concentration-titration series that ranged from 57 uM to 0.7 nM.
# NCGC Assay Protocol Summary: Substrate buffer was dispensed into white, solid 1536-well plates at 3uL/well in 0.1M triethanolamine (TEA) buffer, pH 8.0, containing final concentrations of 5 mM MgCl2, 0.01% Tween20, 0.5 mM fructose-6-phosphate (F6P) and 0.1mM ATP. Then, 23 nL of compounds or DMSO were delivered to each well using a pin tool. One uL T. brucei PFK (0.1M TEA, 0.01% Tween20, 0.1% bovine serum albumin (BSA) and 1.25nM PFK, final concentrations) was then dispensed, and plates were incubated at room temperature for 45 min. The luminescent detection reagent, ADP-Glo (Promega), was then added in two steps: the first reagent, ADP-Glo (which converts remaining uncatalyzed ATP), was added at 2.5uL/well and incubated for ten minutes at room temperature, and the second component, Kinase Detection reagent (which converts ADP to ATP as a substrate for luciferase-based luminescence), was added immediately after at 5uL/well, followed by one final ten minute room temperature incubation. The plates were measured on a ViewLux plate reader for luminescent signal using a clear filter with a one second exposure. The %Activity was determined from the corrected luminescence values. As no specific T. brucei PFK inhibitors have been identified in the literature, 1x (1.25nM) and 0x PFK enzyme controls (untreated) were included to normalize %Activity of identified inhibitors; 0x enzyme values corresponded to 100%Activity (full inhibition), while 1x PFK enzyme values were used to normalize 0%Activity (no inhibition). Concentration-response curves were fitted to the signals arising from the resulting luminescence. […]
# Chain of ATP-dependent 6-phosphofructokinase (Trypanosoma brucei brucei) (O15648 whole entry, looked up): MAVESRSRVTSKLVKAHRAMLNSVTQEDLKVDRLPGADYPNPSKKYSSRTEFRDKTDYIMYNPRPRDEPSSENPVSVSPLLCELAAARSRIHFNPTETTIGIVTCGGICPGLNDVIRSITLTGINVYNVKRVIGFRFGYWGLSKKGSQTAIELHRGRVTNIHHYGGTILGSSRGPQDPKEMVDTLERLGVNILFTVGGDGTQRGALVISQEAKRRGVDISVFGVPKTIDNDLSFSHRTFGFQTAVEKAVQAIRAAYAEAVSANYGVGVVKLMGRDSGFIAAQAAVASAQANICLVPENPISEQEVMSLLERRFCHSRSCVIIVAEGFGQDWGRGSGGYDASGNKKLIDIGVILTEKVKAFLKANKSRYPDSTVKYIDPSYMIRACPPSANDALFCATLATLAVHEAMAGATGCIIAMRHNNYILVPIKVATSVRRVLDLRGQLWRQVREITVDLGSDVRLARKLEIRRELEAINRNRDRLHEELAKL
row,Compound,outcome
1,OCCN1CCN(CC/C=C2/c3ccccc3Sc3ccc(C(F)(F)F)cc32)CC1,inactive
2,C[C@]12CCC(=O)C=C1CC[C@@H]1[C@@H]2CC[C@@]2(C)[C@H]1CC[C@]2(O)C(=O)CO,inactive
3,CCN1CCc2nc(N)oc2CC1,inactive
4,Cc1cc(C)c(/C=C2\C(=O)Nc3ccccc32)[nH]1,inactive
5,CC(C)(C)c1ccc(C(=O)CCCN2CCC(OC(c3ccccc3)c3ccccc3)CC2)cc1,inactive
6,CCn1nc(C(=O)O)c(=O)c2cc3c(cc21)OCO3,inactive
7,COc1ccc([C@@H]2Sc3ccccc3N(CCN(C)C)C(=O)[C@@H]2OC(C)=O)cc1,inactive
8,CC[N+](C)(C)c1cccc(O)c1,inactive
9,C[N+](C)(C)CCOC(=O)CCC(=O)OCC[N+](C)(C)C,inactive
10,NC(N)=N/N=C/c1c(Cl)cccc1Cl,inactive
11,CC1=C(C)C(=O)C(CCCCC#CCCCC#CCO)=C(C)C1=O,inactive
12,NC(=Nc1ccccc1)Nc1ccccc1,inactive
13,Cc1ccc(=O)n(-c2ccccc2)c1,inactive
14,C[C@H](CS)C(=O)N1CCC[C@H]1C(=O)O,inactive
15,CN(C)CCCN1c2ccccc2Sc2ccccc21,inactive
16,C[N+](C)(C)CCCCCCCCCC[N+](C)(C)C,inactive
17,NC1=NCC2c3ccccc3Cc3ccccc3N12 (stereo not given),inactive
18,CC(C)NNC(=O)c1ccncc1,inactive
19,CCc1cccc(N(C)C(N)=Nc2cccc3ccccc23)c1,inactive
20,NC/C=C/C(=O)O,inactive

row,Compound,outcome
1,CSc1ccc(C(=O)c2[nH]c(=O)[nH]c2C)cc1,inactive
2,CN(C(=O)CCCOc1ccc2[nH]c(=O)ccc2c1)C1CCCCC1,inactive
3,CC(C)[N+](C)(CCOC(=O)C1c2ccccc2Oc2ccccc21)C(C)C,inactive
4,COCC(=O)O[C@]1(CCN(C)CCCc2nc3ccccc3[nH]2)CCc2cc(F)ccc2[C@@H]1C(C)C,inactive
5,C[N+](C)(C)CCOC(N)=O,inactive
6,CN(C)C/C=C(/c1ccc(Br)cc1)c1cccnc1,inactive
7,c1cc(CN2CCCCC2)cc(OCCCNc2nc3ccccc3s2)c1,inactive
8,CCCC(C(=O)OCCN(CC)CC)(c1ccccc1)c1ccccc1,inactive
9,CN(C)CCCN1c2ccccc2Sc2ccc(C(F)(F)F)cc21,inactive
10,CN(C)CC[C@@H](c1ccc(Br)cc1)c1ccccn1,inactive
11,O=C(CCCN1CCC(O)(c2cccc(C(F)(F)F)c2)CC1)c1ccc(F)cc1,inactive
12,CC(C(=O)O)c1ccc(CC2CCCC2=O)cc1 (stereo not given),inactive
13,CCN(CC)CCCN(c1ccccc1)C1Cc2ccccc2C1,inactive
14,C#CCN(C)CCCOc1ccc(Cl)cc1Cl,inactive
15,NCCCNCCSP(=O)(O)O,inactive
16,O=C(O)CN(CCOCCOCCN(CC(=O)O)CC(=O)O)CC(=O)O,inactive
17,NC(=O)c1cn(Cc2c(F)cccc2F)nn1,inactive
18,NC(=O)c1ncn([C@@H]2O[C@H](CO)[C@@H](O)[C@H]2O)c1O,inactive
19,O=C(CCNNC(=O)c1ccncc1)NCc1ccccc1,inactive
20,CC(N=C(NC#N)Nc1ccncc1)C(C)(C)C (stereo not given),inactive
